Experimental data reported in PubChem BioAssay AID1813 (Broad Institute, 2009).
Screen size: about 300,000 compounds; about 2,500 (0.83%) were called active. This excerpt belongs to a sample that is enriched for actives. A number with no mark means an inactive call. Cut-off read from the data, not from the text of the source: active = inhibition above about 60%; inconclusive = no clear call, values can overlap the other calls; inactive = below that.

Assay: 5' untranslated region of α-synuclein, MLPCN primary screen (AID 1813);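 note: H4 neuroglioblastoma cells stably carrying SNCA 5'UTR luciferase fusion; 0% = DMSO wells and 100% = positive control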
Conditions: alpha-synuclein 5'UTR reporter, inhibitor activity; active compounds read high; tested at 7.5 µM

Point of comparison: `COc1ccc(N2CCN(C(=O)CNC(=O)c3ccc(Br)o3)CC2)cc1`, inhibition 0.266%. Against it:
- COC(=O)C1(C)NC(c2ccccc2OC)C2C(=O)N(c3ccccc3)C(=O)C21 (centres undefined) — higher, 0.536%
- CC(C)CC[n+]1ccn(C2=C([O-])c3ccccc3C(=O)/C2=N\S(=O)(=O)c2ccccc2)c1 — lower, -27.8%
- COc1ccc2c(c1)CCNC2Cc1ccc(OC)c(O)c1 (centres undefined) — higher, 11.8%
- CCc1ccc(OCC2c3cc(OC)c(OC)cc3CCN2C(C)=O)cc1 (centres undefined) — higher, 0.678%
- COc1ccc(S(=O)(=O)N(C)CC(=O)NCCCN2CCOCC2)cc1Cl — higher, 6.18%
- COc1ccc(C(=O)C2CCCN(S(=O)(=O)c3cccc(C)c3)C2)c(C)c1 (centres undefined) — lower, -3.32%
- Cc1ccccc1/[N+]([O-])=C/c1ccncc1 — higher, 5.11%
- Cc1ccc(NC(=O)COc2ccc(/C=C3/NC(=O)NC3=O)cc2)cc1 — higher, 1.96%
- Cn1cc(CNC(=O)c2ccc(OC3CCN(Cc4ccccn4)CC3)cc2)cn1 — higher, 14.6%
- O=C(c1ccc(OC2CCN(Cc3ccccn3)CC2)cc1)N1CCCCCC1 — higher, 3.78%
- Cc1ccc(Nc2nc(Cl)c(C=O)s2)cc1 — lower, -26.4%
- Cc1ccc2nc(-c3ccncc3)cc(C(=O)Nc3ccc4c(c3)OCCO4)c2c1 — higher, 47.2%
- Cc1ccc2nc(-c3ccncc3)cc(C(=O)Nc3ccncc3)c2c1 — higher, 5.38%
- COc1ccccc1/C=N/Nc1nc(C)c(C(C)=O)s1 — lower, -154%
- COc1cccc2c(N/N=C/c3ccco3)cc(C)nc12 — lower, -38.3%
- Cc1csc2nc(O)c(C(=O)NCCN3CCOCC3)c(=O)n12 — lower, 0.0631%
- Cc1ccc2sc(N(CCN(C)C)C(=O)/C=C/c3cccs3)nc2c1C — lower, -3.93%
- Cc1nc2ccccn2c1C(=O)NN=C1CCN(C)CC1 — higher, 18%
- CCCC[C@@H]1CN=C(N)N1CCc1cccc(F)c1 — lower, -1.65%
- Cc1ccc(C)c(NC(=O)COC(=O)Cn2c(C)csc2=O)c1 — higher, 3.94%
- CCOc1ccc(C(C(=O)NC2CCCC2)N(C(=O)c2snc(C(N)=O)c2N)C2CCCC2)cc1 (centres undefined) — higher, 1.96%
- OCCC1CN(Cc2ccc3nsnc3c2)CCN1C1CCCCC1 (centres undefined) — lower, -4.85%
- CCCCn1c(=O)c(C(C)=O)c(O)c2ccccc21 — lower, -6.66%
- CCOC(=O)c1nnn2c3ccccc3c(=O)n(C)c12 — lower, -5.14%
- CNc1ccc(SC#N)cc1 — higher, 1.02%
- CCOC(=O)N1CCN(C(=O)C(=O)Nc2sc3c(c2C#N)CC(C)(C)OC3)CC1 — lower, -17.6%
- COc1cc2cc(C(=O)N/N=C/c3cccc(OC)c3OC)[nH]c2cc1OC — higher, 22.3%
- CN(C)CCNC(=O)c1[nH]nc2c1CCc1ccccc1-2 — lower, -73.6%
- CCOCCCN(C)C1CCN(C(=O)c2oc3ccccc3c2NC(=O)COc2cccc(C)c2)CC1 — higher, 45.5%
- CCOC(=O)c1ccc(NNC(C)=O)c([N+](=O)[O-])c1 — lower, -28%
- CCCCCOc1ccc(/C=C/C(=O)NCCc2nc3ccccc3[nH]2)cc1OC — higher, 14.1%
- Cc1cc(Oc2ccc(Cl)cc2)nc(SCC(=O)c2ccccc2)n1 — higher, 27.8%
- Cc1cc(Nc2ccc(Cl)cc2)nc(N2CCOCC2)n1 — lower, -19%
- Cc1cc(C)n(-c2ccc(C(=O)O)cc2[N+](=O)[O-])n1 — lower, -5.9%
- Cc1cc(N/N=C\c2ccc(Br)cc2)nc(-n2nc(C)cc2C)n1 — higher, 25%
- CCC(C(=O)OC)n1cnc2c(oc3ccccc32)c1=O (centres undefined) — higher, 16.1%
- Clc1ccc(-c2ncc3ccccn23)c(Cl)c1 — lower, -17.4%
- O=C1c2ccccc2C(=O)N1Cc1cc(-c2ccccc2Cl)no1 — higher, 15.2%
- COc1cc(NC(=O)C2=C(C)OCCS2)c(Cl)cc1C(=O)NCCN1CCN(C)CC1 — lower, -14%
- CN1C(=O)[C@H]2[C@@H](C3CC3)N3C(=O)CN(Cc4ccccc4)C(=O)[C@@]3(C)[C@H]2C1=O — lower, -12.7%
- Cc1nc2c(c(C)nn2-c2ccccc2)c(C)c1C — lower, -0.524%
- COc1ccc(/C=C2\SC(=S)N(CCC(=O)Nc3cccc(C(=O)O)c3)C2=O)cc1OC — higher, 6.81%
- COc1ccc(/C=C2\SC(=S)N(CCC(=O)Nc3ccccn3)C2=O)cc1OC — higher, 28.8%
- CCOc1ccc(S(=O)(=O)N/N=C(\C)c2ccc(Cl)c(Cl)c2Cl)cc1 — higher, 2.56%
- O=C(NCCc1ccccc1)C(=O)NCC1OCCN1S(=O)(=O)c1cccs1 (centres undefined) — higher, 2.43%
- CC(CNS(=O)(=O)c1ccc(Br)cc1)CN(C)C (centres undefined) — higher, 22%
- CN(CC(=O)NNC(=O)CNC(=O)c1ccccc1Cl)S(=O)(=O)c1ccc(Cl)cc1 — lower, -12.7%
- CCc1cc(-c2nnc(SCC(=O)NC3CC3)n2C)cs1 — lower, -4.18%
- Cc1cc(C(=O)N/N=C/c2cc([N+](=O)[O-])cc(C)c2O)n[nH]1 — lower, -3%
- Cc1ccccc1NCC(=O)N/N=C\c1ccc([N+](=O)[O-])s1 — lower, -43.2%
- CCOC(=O)C(C)n1cnc2c(nnn2-c2cccc(OC)c2)c1=O (centres undefined) — lower, -35.8%
- O=C(C[n+]1ccc2c(c1)nnn2-c1ccccc1)c1ccc(Cl)cc1 — higher, 9.87%
- CC(=O)Nc1nc2ccccc2n1Cc1ccc(C)cc1 — higher, 48.2%
- CCCCn1c(CCCNC(=O)CC)nc2ccccc21 — lower, -5.46%
- CNC(=O)c1csc(Cc2c(Cl)sc3ccc(Cl)cc23)n1 — lower, -10.2%
- CC(=O)Cc1nsc(NC(=O)c2ccc(Cl)cc2Cl)n1 — lower, -9.27%
- CC12CN3CCN(CC(C3)/C1=N\NC(=O)c1ccccc1N)C2 — lower, -83.3%
- Cc1ccc(CN2CCN(Cc3ccc4ncccc4c3)CC2CCO)cc1 (centres undefined) — lower, -3.25%
- CNC(=O)C(=O)N/N=C/c1ccccn1 — higher, 10.9%
- Cc1nnc(N/N=C/C2CC=CCC2)[nH]c1=O (centres undefined) — lower, -14.7%
- COc1cc(/C=N/N=C(\N)c2nonc2N)cc(OC)c1OC — lower, -18.9%
- O=C(CNC(=O)Cc1ccccc1)NCC(=O)OCC(=O)c1ccccc1Cl — lower, -27.1%
- CC(=O)c1ccc(S(=O)(=O)N2CCN(c3nc4c(C)c(C)ccc4cc3C#N)CC2)cc1 — higher, 15.2%
- CC(=O)c1ccc(S(=O)(=O)N2CCC3(CC2)OCCO3)cc1 — lower, -7.06%
- CC(N)C12CC3CC(CC(O)(C3)C1)C2 (centres undefined) — higher, 11.6%
- COc1ccccc1Cn1c(=S)[nH]c2cc(C(=O)N3CCN(C)CC3)ccc2c1=O — higher, 30.1%
- CCOc1cc2[nH]c(=S)n(Cc3ccc(C(=O)NCCOC)cc3)c(=O)c2cc1OCC — higher, 13.8%
- COc1cccc(-c2cc(C(=O)N3CCN(c4ccccc4OC)CC3)no2)c1 — lower, -4.47%
- COc1ccccc1N1CCN(C(=O)c2cc(=O)c3cc(C)ccc3o2)CC1 — lower, -36.8%
- Cc1ccc(C(=O)Nc2nnc(C3=COCCO3)o2)cc1C — lower, -10.3%
- CCN(CC)S(=O)(=O)c1ccc(N2CCCC2)c(NS(=O)(=O)c2cccs2)c1 — lower, -11.1%
- COc1ccc(C(=O)CC(=O)C(=O)Nc2cc([N+](=O)[O-])ccc2OC)cc1 — lower, -25.8%
- COc1ccc2c(C(=O)c3ccc(C)cc3)n(CCC(N)=O)[n+]([O-])c2c1 — lower, -21.1%

With `CC[C@H]1CN2CCc3cc(OC)c(OC)cc3[C@@H]2C[C@@H]1C[C@H]1NCCc2cc(OC)c(OC)cc21` the inhibition was 109% (active).
In the case of `O=C(NCCOc1cccnc1)c1ccc(OC2CCN(Cc3ccccn3)CC2)cc1`, the inhibition is reported as 95.3% (active).
In the case of `Cc1ccc2nc(-c3ccncc3)cc(C(=O)Nc3ccc(OC(F)F)cc3)c2c1`, the inhibition is reported as 67.6% (active).
For `COc1cccc(/C=N/Nc2cc(C)nc(-c3ccccc3O)n2)c1O`, the inhibition was 82.8% (active).
For `CCCCCCCCn1c2c(c(=N)c3c1CCC3)CCCC2`, the inhibition was 101% (active).
With `CCCCCn1c(=O)c(C(=O)OCC)c(Cl)c2ccccc21` the inhibition was 92.6% (active).
With `COc1ccc2c3c1O[C@H]1C[C@@H](O)C=C[C@@]31CCN(C)C2` the inhibition was 62% (active).
With `COc1cccc(/C=N/NC(=O)c2[nH]nc3c2CCc2ccccc2-3)c1O` the inhibition was 76.4% (active).
With `CC(=O)c1ccc(Oc2cc(C)nc(-n3nc(C)cc3C)n2)cc1` the inhibition was 80.1% (active).
With `COc1ccc(Nc2cc(C)nc(-n3nc(C)cc3C)n2)cc1` the inhibition was 92.8% (active).
With `Clc1ccc(-c2cc(-c3ccccn3)on2)c(Cl)c1` the inhibition was 108% (active).
With `COc1ccc(/C=C2\SC(=S)N(CCCC(=O)NC3CCCC3)C2=O)cc1OC` the inhibition was 83.7% (active).
With `CC(C)(C)c1cc(C(=O)N/N=C/c2ccc([N+](=O)[O-])s2)n[nH]1` the inhibition was 64% (active).
For `CCC(=O)Nc1nc2ccccc2n1Cc1ccccc1C`, the inhibition was 65.5% (active).
In the case of `CC(=O)NNC(=O)c1csc(Cc2c(Cl)sc3ccc(Cl)cc23)n1`, the inhibition is reported as 67.1% (active).
For `Cc1nnc(N/N=C/c2ccccn2)[nH]c1=O`, the inhibition was 117% (active).
With `CC(=O)c1ccc(S(=O)(=O)N2CCN(C(=O)/C=C/c3ccc4ccccc4n3)CC2)cc1` the inhibition was 62.4% (active).
In the case of `CCOc1cc2[nH]c(=S)n(Cc3ccc(C(=O)N4CCN(C)CC4)cc3)c(=O)c2cc1OCC`, the inhibition is reported as 86.1% (active).
For `COc1ccccc1N1CCN(C(=O)c2cc(=O)c3cc(C)cc(C)c3o2)CC1`, the inhibition was 78.3% (active).
For `COc1ccc(C(=O)c2c3ccc([N+](=O)[O-])cc3[n+]([O-])n2CCCN)cc1`, the inhibition was 63.1% (active).
